The campaign covered roughly 350,000 compounds. About 31,000 (8.9%) were called active. Entries that show only a call come without a potency. Roughly 15% stayed inconclusive and do not appear here. The call rests on the fitted dose curve; in most records, active means well fitted inhibition curve with a large enough effect; inconclusive means small, poorly fitted or top-dose-only effect; inactive means no such curve, though single readings can be large or run the other way. The sample as a whole holds a higher share of actives than the screen did.
molecular target: Histone-lysine N-methyltransferase EHMT2 (Homo sapiens) (UniProt Q96KQ7); test: qHTS Assay for Inhibitors of Histone Lysine Methyltransferase G9a; conditions: G9a H3K9 monomethylation, AlphaScreen, 2 h; series mostly up to 59 µM; further: nearly all actives have a fitted effect of over 75% in size
Procedure, shortened: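 Readings reflect AlphaScreen signal from monomethyl-H3K9 antibody detection. HMT at 20 nM; substrate b-H3K9 500 nM; cofactor SAM 20 uM; 2 h RT reaction; compounds tested as titrations in qHTS with 15 min preincubation.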
Potency means the concentration at half of the fitted maximal effect.

Sequence of Histone-lysine N-methyltransferase EHMT2 (Homo sapiens) (Q96KQ7 913-1193 limits assumed): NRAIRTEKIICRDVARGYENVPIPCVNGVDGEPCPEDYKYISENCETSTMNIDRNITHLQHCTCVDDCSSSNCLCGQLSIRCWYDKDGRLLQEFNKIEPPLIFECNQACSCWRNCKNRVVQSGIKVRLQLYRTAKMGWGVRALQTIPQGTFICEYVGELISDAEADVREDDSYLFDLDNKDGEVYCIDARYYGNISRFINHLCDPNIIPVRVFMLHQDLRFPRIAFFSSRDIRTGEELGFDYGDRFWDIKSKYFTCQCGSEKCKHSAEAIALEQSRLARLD

Row | SMILES | activity, negative = inhibition | Potency
1 | CC1(C)Cc2c(sc3nc(SCC(=O)NCc4ccccc4)n(-c4ccccc4)c(=O)c23)CS1 | – | inactive
2 | C=CCOC(=O)C1=C(C)NC(SCC(=O)OCC)=C(C#N)C1c1ccc(C)cc1 (stereo not drawn) | – | inactive
3 | O=C1CC(c2nnc(Cc3ccc(Cl)cc3)o2)CN1c1ccccc1 (stereo not drawn) | – | inactive
4 | CC(C)c1nnc(NC(=O)C2CC(=O)N(CCc3ccc(F)cc3)C2)s1 (stereo not drawn) | – | inactive
5 | COc1ccc(-c2nc(CS(=O)CC(=O)N3CCc4ccccc4C3)c(C)o2)cc1 (stereo not drawn) | – | 28.2 µM (active)
6 | CC(C)(C)c1ccc(C(=O)NCC(c2ccco2)S(=O)(=O)c2ccc(F)cc2)cc1 (stereo not drawn) | – | inactive
7 | O=C(O)c1ccccc1C(=O)NC1=NN(c2ccccc2)CC1 | – | 39.8 µM (active)
8 | Cc1ccc2ncc(C(=O)Nc3ccc(OC(F)(F)F)cc3)c(=O)n2c1 | – | inactive
9 | CN1/C(=C\C(=O)c2oc3ccccc3c2N)C(C)(C)c2ccccc21 | – | inactive
10 | Cc1c(C)n(Cc2ccc(Cl)cc2)c2ccc(C(=O)NCCCN3CCOCC3)cc12 | – | 44.7 µM (active)
11 | CC(C)(C)N(CC#CCC(O)(c1ccccc1)C1CCCC1)CCO (stereo not drawn) | – | 10 µM (active)
12 | CC(=O)Nc1nc2ccccc2n1Cc1ccc(C)cc1 | – | inactive
13 | Cc1ccc([N+](=O)[O-])cc1S(=O)(=O)N1CCCN(C)CC1 | – | 56.2 µM (active)
14 | O=C(Nc1cccc(F)c1)NC1CCCCCCC1 | 76% [at 102 µM] (inactive) | –
15 | COC(=O)c1ccc(NC(=O)CSc2nnc(C3CC3)n2C)cc1 | – | inactive
16 | CN1C2CCC1CC(NC(=O)c1ccc([N+](=O)[O-])cc1)C2 (stereo not drawn) | – | inactive
17 | COc1ccc(-c2nc3c4ccccc4n(CC(=O)Nc4ccc(C(C)=O)cc4)c(=O)n3n2)cc1 | – | inactive
18 | S=C(Nc1ccc(Br)cc1Cl)NC1CCN(Cc2ccccc2)CC1 | 1.73% [at 102 µM] (inactive) | –
19 | Cc1cc(=O)[nH]c(SCc2cc(Cl)ccc2OC(F)F)n1 | – | inactive
20 | Cc1cccc(C(=O)OCC(=O)Nc2ccc(F)cc2)c1 | -7.9% [at 102 µM] (inactive) | –
21 | Cc1cc(C(=O)CCC(=O)NNC(=O)c2ccccc2O)c(C)s1 | – | inactive
22 | Cn1c(=NC(=O)CSCC(=O)N2CCCCC2)sc2ccccc21 | – | inactive
23 | CN(CC(=O)Nc1cccc(C(F)(F)F)c1)S(=O)(=O)c1cccs1 | – | inactive
24 | CCc1ccc2oc(-c3ccc(C)c(NC(=O)/C=C/c4ccco4)c3)nc2c1 | – | inactive

Row | SMILES | activity, negative = inhibition | Potency
25 | CCc1ccccc1NC(=O)Cn1c(=O)n(-c2cccc(C)c2)c(=O)c2c1c1cc(OC)ccc1n2C | – | inactive
26 | N#CC1(NC(=O)COC(=O)CCN=C2NS(=O)(=O)c3ccccc32)CCCCC1 | – | 79.4 µM (active)
27 | COc1cc(OC)cc(C(=O)Nc2nnc(SCC(=O)NCC3CCCO3)s2)c1 (stereo not drawn) | – | inactive
28 | COc1ccc(NC(=S)NCCN2CCC(C)CC2)cc1 | – | inactive
29 | CCS(=O)(=O)N1CCc2cc(C(=O)NCc3ccc(OC)cc3)ccc21 | – | inactive
30 | O=C(CSc1nc2nccnc2c(=O)n1Cc1cccs1)Nc1ccccc1F | 2.38% [at 102 µM] (inactive) | –
31 | CCOC(=O)c1ccc(N2C(=O)CC(N3CCC(C(=O)OCC)CC3)C2=O)cc1 (stereo not drawn) | – | 35.5 µM (active)
32 | O=C1[C@H]2[C@@H](c3ccc(Cl)cc3)N3C(=O)N(c4cccc(F)c4)C(=O)[C@@]3(Cc3ccccc3)[C@H]2C(=O)N1C1CCCCC1 | -8.78% [at 2.33 µM] (inactive) | –
33 | CN(C)/N=C/c1cn(-c2ccccc2)nc1-c1cccnc1 | – | 56.2 µM (active)
34 | O=S(=O)(c1ccc(SCc2ccc(Br)cc2)nc1)N1CCOCC1 | -2.71% [at 12.7 µM] (inactive) | –
35 | Cn1c2ccc(F)cc2c2nnc(NN)nc21 | – | 39.8 µM (active)
36 | CC(=O)c1ccccc1OCc1ccc(C(=O)c2ccccc2)cc1 | – | inactive
37 | CCCCCn1c(CCNC(=O)c2ccc(F)cc2)nc2ccccc21 | – | inactive
38 | O=C(c1cc(-c2ccco2)nc2ccccc12)N(Cc1nnc(-c2ccc(Cl)cc2)o1)C1CC1 | – | 5.01 µM (active)
39 | CSc1ncccc1C(=O)Nc1nc2ccc(F)cc2s1 | – | inactive
40 | Cc1ccc(Cl)cc1N1CCN(C(=O)c2cccn3c(=O)c4cc(Cl)ccc4nc23)CC1 | – | inactive
41 | CC(=O)c1c(C)[nH]c(C(=O)COC(=O)CCOc2ccc(C)cc2)c1C | – | inactive
42 | COc1ccc(-c2noc(CSc3nnc(-c4ccccc4)n3-c3ccc(F)cc3)n2)c(OC)c1 | – | inactive
43 | O=C(CC1Oc2ccccc2NC1=O)NCc1ccc(F)cc1 (stereo not drawn) | – | inactive
44 | O=C1Nc2c(Br)cc(Br)cc2C1(O)N1CCOCC1 (stereo not drawn) | 5.27% [at 12.7 µM] (inactive) | –
45 | Cc1ccc2oc3c(c(=O)c2c1)C(c1ccc(O)cc1)N(Cc1ccc2c(c1)OCO2)C3=O (stereo not drawn) | – | inactive
46 | COc1ccc2c(c1)c(C(=O)N/N=C/c1cccs1)c(C)n2C | – | inactive
47 | CC(=O)N1Cc2ccccc2CC1C(=O)O (stereo not drawn) | – | 17.8 µM (active)
48 | COc1ccc(CNS(=O)(=O)c2cc3c4c(c2)CCN4C(=O)CC3)cc1 | – | inactive

Row | SMILES | activity, negative = inhibition | Potency
49 | NS(=O)(=O)c1ccc(CNC(=O)c2cccc(Oc3ccccc3)c2)cc1 | – | inactive
50 | O=C(NCc1ccccc1)[C@H]1C[C@@H]1[C@H](NP(=O)(c1ccccc1)c1ccccc1)c1ccccc1 | – | 28.2 µM (active)
51 | Cc1ccccc1NC(=O)Cc1nc(COC(=O)c2cccnc2Cl)cs1 | – | inactive
52 | CCOc1ccccc1C(=O)Nc1ccc2c(c1)N(C)C(=O)c1ccccc1S2 | – | inactive
53 | CCCCNC(=O)c1cn(CC)c2cc(N3CCN(C(=O)c4ccco4)CC3)c(F)cc2c1=O | – | inactive
54 | Cc1ccc2nc(COc3cccc(NC(=O)c4cccc(Cl)c4)c3)cc(=O)n2c1 | – | inactive
55 | CC(NS(=O)(=O)c1ccc(OCC(=O)N2CCCC2)cc1)c1ccccc1 (stereo not drawn) | – | inactive
56 | Cc1cccc(C(=O)Nc2nnc(S(=O)(=O)N3CCCCCC3)s2)c1 | – | inactive
57 | Cc1cccc(N2CCN(C(=O)/C=C/c3ccco3)CC2)c1C | – | 11.2 µM (active)
58 | Cc1cccc(C)c1NC(=O)N1CC(C)OC(C)C1 (stereo not drawn) | 16.9% [at 102 µM] (inactive) | –
59 | O=[N+]([O-])c1ccc(N2CCNCC2)cc1NCc1cccnc1 | – | inactive
60 | Cc1ccc(N(CC(=O)NCC2CCCO2)C(=O)CNS(=O)(=O)c2ccc(Cl)cc2)cc1 (stereo not drawn) | – | 1 µM (active)
61 | CCOc1cc(C)c(S(=O)(=O)NCc2ccccn2)cc1C | – | inactive
62 | O=C(CCS(=O)(=O)c1cc(Br)cc2c1N(C(=O)C1CC1)CC2)Nc1ccc(C(F)(F)F)cc1 | – | inactive
63 | COc1ccccc1N1CCN(c2ncnc3onc(-c4ccc(F)cc4)c23)CC1 | – | inactive
64 | N#CC1=C(N)N(c2ccccc2)C2=C(C(=O)CCC2)C1c1ccccc1 (stereo not drawn) | – | inactive
65 | O=C(Nc1ccccc1N1CCN(C(=O)c2ccccc2)CC1)c1ccco1 | – | inactive
66 | O=C(COC(=O)c1c(Cl)cccc1Cl)Nc1cccc(S(=O)(=O)NC2=NCCCCC2)c1 | -0.124% [at 12.7 µM] (inactive) | –
67 | OC(C#CCN1CCOCC1)(c1ccccc1)C1CCCCC1 (stereo not drawn) | – | inactive
68 | CCOC(=O)C1CCN(c2nc3c(S(=O)(=O)c4ccc(CC)cc4)nnn3c3ccc(Cl)cc23)CC1 | – | inactive
69 | COc1cc2ccccc2cc1C(=O)N1CCOCC1 | – | inactive
70 | CCCCn1c(N)c(N(Cc2ccccc2OC)C(=O)COc2cc(C)ccc2Cl)c(=O)[nH]c1=O | -35.7% [at 102 µM] (inactive) | –
71 | COCc1cc(C(C)=O)ccc1OC | -11.9% [at 12.7 µM] (inactive) | –
72 | O=C(CCC(=O)N1CCN(S(=O)(=O)c2ccccc2)CC1)NC1CCCc2ccccc21 (stereo not drawn) | – | inactive

Row | SMILES | activity, negative = inhibition | Potency
73 | CCOc1ccc(NC(=O)c2cc3c(=O)n(Cc4cccs4)ccc3nc2C)cc1 | – | inactive
74 | CCn1c2c(c(=O)n3ncc(C(=O)N4CCN(c5ccccc5)CC4)c13)CN(Cc1ccc(OC)cc1)CC2 | – | inactive
75 | CCOC(=O)N1CCN(C(=O)C2CCN(Cc3ccc(OC)cc3OC)CC2)CC1 | – | 7.94 µM (active)
76 | CCOc1ccccc1NC(=O)C1=C(C)Nc2ncnn2C1c1ccc(NC(C)=O)cc1 (stereo not drawn) | – | inactive
77 | Cc1ccc(-n2c(SCC(=O)c3ccccc3)nc3c([nH]c4ccccc43)c2=O)cc1 | – | inactive
78 | CC1CCN(c2ccc([N+](=O)[O-])cc2C(N)=O)CC1 | – | inactive
79 | CCc1ccc(CNC(=O)c2cc3c(=O)n(CC)c4ccccc4c3s2)cc1 | – | inactive
80 | Cc1ccc2nc(NC(=O)C3CSC4(C)CCC(=O)N34)sc2c1 (stereo not drawn) | – | 39.8 µM (active)
81 | COC(=O)c1ccc(Cn2c(SCC(=O)N(C)c3ccccc3)nc3ccccc32)cc1 | -1.12% [at 12.7 µM] (inactive) | –
82 | C=CCNC(=S)NNC(=O)COc1c(Cl)cc(Cl)cc1Cl | – | 8.91 µM (active)
83 | CCCC(=O)Nc1cc2nn(-c3ccccc3)nc2cc1C | – | inactive
84 | Cc1c(Cl)cccc1NC(=S)NCc1ccc2c(c1)OCO2 | – | inactive
85 | C/C(=N\N)c1c(-c2ccccc2)c2cc(Br)ccc2[nH]c1=O | 0.552% [at 102 µM] (inactive) | –
86 | CC(C)c1cc(C(=O)O)on1 | – | inactive
87 | NS(=O)(=O)c1cccc(NC(=O)CN2CCCc3ccccc32)c1 | – | 44.7 µM (active)
88 | Cc1[nH]c2ccc(S(N)(=O)=O)cc2c1C | – | inactive
89 | COc1ccc(CNc2ncnc3ccccc23)cc1 | 7.39% [at 102 µM] (inactive) | –
90 | COCCCNC(=S)NC(=O)c1ccc([N+](=O)[O-])cc1 | – | inactive
91 | CCC1C(=O)c2ccccc2N(C)C1=O (stereo not drawn) | – | inactive
92 | FC(F)(F)c1cc(-c2ccco2)nc(N2CCOCC2)n1 | – | inactive
93 | CCOC(=O)c1cc(-c2ccccc2C)n(Cc2cc(C)no2)n1 | -5.1% [at 0.501 µM] (inactive) | –
